From PubChem BioAssay
Luc counter: Kinase-Glo luciferase inhibition (counter-screen) | Q27757 | Kinase-Glo luciferase, ATP luminescence, 8 min | Potency, µM (series often up to 38.3 µM), without a hit: top-dose activity change, negative = inhibition, most hits filed as inhibitors | 200,000 compounds, 0.28% hits | AID 1379; also: % is scaled to controls: 0 for no effect and ±100 for the full control effect; nearly all actives have a fitted effect of over 60% in size
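Compound is pinned into ATP-containing buffer (10 uM ATP, imidazole pH 7.2, 7 mM MgCl2). Kinase-Glo luciferase reagent is then added. Light output is recorded following an 8-min room-temperature incubation.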
Rab9 promoter act: activates the Rab9 promoter. 320,000 compounds, 2.8% hits. Huh7 Rab9 promoter-luciferase reporter, luminescence, 24 h. Potency, µM (highest dose often 9.22 µM), for the others: top-dose activation, negative = inhibition, most hits filed as activators; also: % of control where 0% means no effect; nearly all actives have a fitted effect of over 60% in size
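Stable Rab9-luc Huh7, 1500 cells/well, 2 h settle; cmpd in DMSO, 24 h, 37 °C/5% CO2; luciferase reagent 10 min RT; luminescence.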
ELG1 genotox: genotoxicity induction in ELG1-luciferase HEK293T cells; HEK293T ELG1-luciferase reporter, luminescence, 16 h; Potency, µM (titrated, usually from 46 µM), for the others: top-dose activity change, positive = activation, most hits filed as activators; 330,000 compounds, 1.3% hits; also: % of control where 0% means no effect; nearly all actives have a fitted effect of over 60% in size
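ELG1-luciferase HEK293T cells, 2,000/well; compound pinned in; 16 hr, 37 °C, 5% CO2; ONE-Glo, 30 min RT; luminescence on CCD imager.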
SMN2 splice up: increases expression of the SMN2 splice variant; 210,000 compounds, 2.8% hits; AID 1458; Potency, µM (titrated, usually from 46.1 µM), inactives show at the highest dose activity change, positive = activation, hits mostly activators; HEK293 SMN2-luciferase splicing reporter, luminescence, 30-36 h; also: % of control where 0% means no effect; nearly all actives have a fitted effect of over 55% in size
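qHTS luciferase splicing reporter: luminescence rises when SMN2 exon 7 is included in transfected HEK293 cells. Compound exposure lasted 30-36 h at 37C, with 4.5 mM final sodium butyrate as control, followed by a ONE-Glo read.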
NPC1 prom act: activators of NPC1 promoter | Huh7 NPC1 promoter luciferase reporter, 24 h | Potency, µM (top dose mostly 9.22 µM), for inactives: at the top dose activation, actives largely listed as activators | 320,000 compounds, 2.4% hits; also: % of control where 0% means no effect; nearly all actives have a fitted effect of over 60% in size
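Readout is luciferase luminescence, reflecting NPC1 promoter activation in stably transfected Huh7 cells after 24 h compound exposure at 37 °C in reduced-serum medium with 10% FBS.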
FLuc counter: firefly luciferase modulation, counter-screen for miR-21 project | P08659 | purified FLuc, Km substrates, luminescence inhibition | Potency, µM (titrated, usually from 57.5 µM), for the others: at the highest dose activity change, negative = inhibition, usual class: inhibitors | 360,000 compounds, 6.9% hits | AID 588342;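 also: plate controls were vehicle for no effect and reference inhibitor for full effect; nearly all actives have a fitted effect of over 55% in size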
Target sequence (P08659 whole entry, looked up): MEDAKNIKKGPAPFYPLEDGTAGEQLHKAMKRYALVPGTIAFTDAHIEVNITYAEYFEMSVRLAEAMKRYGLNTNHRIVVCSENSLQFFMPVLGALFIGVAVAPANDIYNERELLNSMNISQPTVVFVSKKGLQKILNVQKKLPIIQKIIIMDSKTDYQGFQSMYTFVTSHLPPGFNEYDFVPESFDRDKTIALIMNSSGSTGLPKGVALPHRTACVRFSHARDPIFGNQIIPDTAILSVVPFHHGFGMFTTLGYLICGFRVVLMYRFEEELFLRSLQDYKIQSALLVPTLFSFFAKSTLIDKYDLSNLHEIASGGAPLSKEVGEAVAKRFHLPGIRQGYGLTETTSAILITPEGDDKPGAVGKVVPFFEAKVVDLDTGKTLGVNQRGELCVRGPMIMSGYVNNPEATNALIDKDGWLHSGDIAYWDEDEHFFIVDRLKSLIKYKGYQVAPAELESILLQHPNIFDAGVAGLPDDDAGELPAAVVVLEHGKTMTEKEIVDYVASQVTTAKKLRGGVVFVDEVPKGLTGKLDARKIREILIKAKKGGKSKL
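Purified P. pyralis luciferase (10nM final) with 10uM D-luciferin and 10uM ATP (Km levels) in 50mM Tris acetate pH 7.5, 10mM Mg acetate, 0.01% Tween-20, 0.05% BSA; qHTS 6-point titration, ~60 µM downward; luminescence read.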
Active calls of the source: *; ? = inconclusive; nt = no result shown; [ ] = remark or other dose. Only some compounds are listed: those with a hit (about 7.5% of all), similar ones and a draw of the others. Calls follow the shape of the dose curve; as a rule, active = well fitted curve in the direction sought with a large enough effect; inconclusive = small, poorly fitted or top-dose-only effect, or another doubt; inactive = no such curve, though single readings can be large; an effect the other way counts as inactive or inconclusive. Potency is read from the fitted curve at half-maximal effect.

SMILES	Luc counter	Rab9 promoter act	ELG1 genotox	SMN2 splice up	NPC1 prom act	FLuc counter
COc1ccc(-n2cc(CN[C@H]3CCCCNC3=O)c(-c3cccc(F)c3)n2)cc1	nt	-0.1%	-1.6%	nt	-1.2%	16.9µM*
CCOc1cc(C(=O)Nc2ccc3oc(-c4ccc(CC)cc4)nc3c2)cc(OCC)c1OCC	nt	nt	nt	-13.3%	nt	-9.9%
O=C(OCC(=O)C12CC3CC(CC(C3)C1)C2)c1cccnc1Cl	-2.1%	-1.2%	0.0%	-4.0%	-4.9%	16.9µM*
COC(=O)c1c(N)sc(Cc2ccccc2)c1C	-0.3%	0.7%	0.4%	nt	-2.4%	-6.3%
CCc1ccc(-n2c(=O)c3cccnc3n2CC(=O)Nc2cc(F)ccc2F)cc1	nt	nt	nt	nt	nt	0.0%
Cc1cccc(NC(=O)c2cccc(S(=O)(=O)N(C)c3ccccc3)c2)n1	nt	-0.2%	-0.2%	nt	11.9%	?
O=C(Nc1ccc2nc(SCCOc3ccccc3)sc2c1)c1cccs1	nt	nt	nt	nt	nt	2.7%
CN(C)c1ccc(CNC(=O)c2ccc(Cn3c(SCc4ccccc4)nc4cccnc43)cc2)cc1	nt	nt	nt	6.0%	nt	2.69µM*
CCOc1ccc(NC(=NCc2ccc3c(c2)OCO3)SC2CC(=O)N(c3ccccc3)C2=O)cc1 (stereo unspecified)	2.6%	1.7%	5.1%	18.9%	-4.5%	9.7%
CC(=O)NCCOc1cccc(OCCNC(C)=O)c1	-2.3%	2.3%	0.3%	-13.5%	-0.5%	1.9%
Cc1ccc(C(=O)OCC(=O)Nc2ccccc2C(F)(F)F)cc1S(=O)(=O)N1CCCCC1	nt	-3.4%	-4.6%	nt	-0.5%	-1.8%
Clc1ccc(SCc2nc3ccccc3[nH]2)cc1	-19.7%	?	-2.8%	11.2%	?	9.53µM*
O=C(Nc1nc2ccc(F)cc2s1)C1CCCO1 (stereo unspecified)	-8.4%	2.24µM*	?	15.8µM*	1.12µM*	6.75µM*
COc1cccc2[nH]c(-c3ccccn3)nc12	?	nt	nt	3.98µM*	nt	nt
CCCNC(=O)c1ccc(N2CCC3(CC2)CC(c2cccc(Br)c2)=NO3)c(NC(=O)c2ccc(Cl)c([N+](=O)[O-])c2)c1	nt	7.3%	11.4%	nt	-12.6%	2.2%
O=c1cc(-c2ccccc2)nc2cc(-c3ccc(Br)cc3)[nH]n12	nt	?	3.0%	nt	?	-15.6%
COc1ccccc1/C=C1\SC(=S)N(CC(=O)NC2CCS(=O)(=O)C2)C1=O (stereo unspecified)	nt	3.2%	-0.1%	nt	-2.7%	13.5µM*
O=C(NC(=S)Nc1ncc(Br)cc1Br)c1ccccc1	nt	11.0%	?	nt	?	21.3µM*
O=C(COc1ccc(Cl)cc1)Nc1cccc(S(=O)(=O)NC2=NCCCCC2)c1	nt	-5.6%	15.9%	nt	2.5%	15.1µM*
Cc1ccc(SC[C@H](c2ccccc2)N2CCN(CCc3ccccc3)CCC2=O)cc1	nt	-1.9%	-4.3%	nt	8.8%	26.9µM*
O=C(Cn1cnc2ccccc2c1=O)OCC(=O)c1ccc2c(c1)OCCO2	1.9%	-8.4%	0.0%	-5.2%	0.3%	21.3µM*
COc1ccc(C)c2sc(N(Cc3cccnc3)C(=O)CCc3ccccc3)nc12	nt	nt	nt	nt	nt	-2.4%
O=C(COc1ccc(Br)cc1Cl)NC(=S)Nc1ccccn1	nt	?	1.64µM*	nt	?	1.07µM*
CC1CCc2nc(NC(=O)c3ccco3)sc2C1 (stereo unspecified)	-20.9%	0.282µM*	?	-24.5%	0.447µM*	0.301µM*
COc1cccc(C(=O)Cn2c(NCCO)nc3ccccc32)c1	0.2%	0.5%	0.4%	3.8%	-2.3%	-1.8%
SMILES	Luc counter	Rab9 promoter act	ELG1 genotox	SMN2 splice up	NPC1 prom act	FLuc counter
Cc1nc(N2CCN(C(=O)c3ccco3)CC2)c2c3c(sc2n1)CCCC3	2.8%	2.7%	-7.8%	-28.1%	-0.8%	-0.9%
Cc1cn2c(N)c(/C=C3\C=Nc4ccccc43)c(=O)nc2s1	nt	27.3%	-6.7%	nt	?	-11.3%
CCOc1ccc(-c2cc(-c3nc(-c4ccc(C)cc4)no3)[nH]n2)cc1	nt	nt	nt	nt	nt	21.3µM*
COc1ccc(CNC(=O)Cn2nc(C(F)(F)F)c3c2CCC3)cc1	1.9%	-1.3%	-5.6%	11.2µM*	5.6%	1.0%
Cc1ccc(C)c(OCC(=O)Nc2cccc(C(=O)O)c2)c1C	22.5%	?	?	12.6µM*	?	10.7µM*
CN(C(=O)c1ccc(C#N)cc1)c1nnc(-c2ccccn2)s1	2.0%	4.0%	9.9%	-14.1%	-2.9%	-10.2%
O=C(NCCc1ccccc1F)c1cccc2cccnc12	nt	1.78µM*	?	nt	3.16µM*	16.9µM*
Cc1csc(NC(=O)c2ccc(S(C)(=O)=O)cc2)n1	-4.1%	?	-20.1%	-16.3%	?	?
COc1ccc(/C=C/C(=O)OCC(=O)Nc2cc(S(=O)(=O)N(C)C)ccc2Cl)cc1	-1.4%	-0.7%	3.0%	3.2%	-5.7%	12µM*
O=C(Oc1ccc2cc(Br)ccc2c1)c1cccnc1	-4.5%	8.3%	-1.6%	-4.4%	-0.7%	?
COCCNC(=O)Cc1c(C)c2c(cc(C)c3c(C(C)(C)C)coc32)oc1=O	nt	-7.7%	3.5%	nt	-19.4%	2.69µM*
O=C(/C=C/c1ccc([N+](=O)[O-])cc1)Nc1cccc(S(=O)(=O)NC2=NCCCCC2)c1	nt	nt	-8.8%	nt	nt	nt
CC1C(=O)NN=C1C(=O)N/N=C/c1ccco1 (stereo unspecified)	?	14.6%	0.5%	6.9%	-2.2%	-1.7%
O=C(OCc1nc2ccccc2s1)c1ccco1	-8.5%	-1.8%	?	20.0%	9.8%	6.75µM*
COC(=O)/C(=C\C=C\c1ccccc1)NC(=O)c1ccccc1	-3.1%	5.2%	-6.2%	-6.5%	-4.0%	?
Cc1cc(=O)[nH]c(SCC(=O)Nc2ncc(S(=O)(=O)c3ccc([N+](=O)[O-])cc3)s2)n1	nt	-2.8%	0.2%	nt	-0.8%	?
COc1cc2cc(CN(Cc3cccs3)C(=S)Nc3ccccc3)c(=O)[nH]c2cc1OC	-0.3%	1.8%	-4.9%	-18.6%	-3.4%	3.8%
CCOC(=O)N/N=C/c1cccc(Cl)c1Cl	-0.7%	23.3%	10.5%	?	16.7%	21.3µM*
NC(=O)COc1cccc2cccnc12	-2.3%	11.5%	3.2%	-0.5%	-0.4%	1.9%
COC(=O)c1cccc(C(=O)Nc2ccc(C)cc2Br)n1	-4.3%	-17.5%	10.9%	?	6.1%	10.7µM*
CCOC(=O)c1cc(C#N)c(N2CCN(c3ccc(OC)cc3)CC2)[nH]c1=O	-1.6%	17.8%	6.7%	2.7%	-1.8%	?
Cc1ccc(NC(=O)/C(C#N)=C/c2ccc(C)o2)cc1	nt	nt	nt	7.08µM*	nt	1.9µM*
COc1ccc(NC(=O)C2CCN(S(=O)(=O)c3ccc4[nH]c(=O)ccc4c3)CC2)cc1Cl	nt	nt	nt	nt	nt	0.5%
O=C(Nc1ccc2oc(-c3ccccc3Cl)nc2c1)c1ncn[nH]1	-1.9%	3.55µM*	8.2µM*	10µM*	1.41µM*	3.01µM*
COc1ccc(S(=O)(=O)N2CCOC23CCN(S(=O)(=O)c2c(C)cc(C)cc2C)CC3)cc1	nt	-3.2%	0.7%	nt	1.3%	4.4%
Cn1cccc1C(=O)N1CCC2(CCN(C(=O)Nc3cccc(F)c3)CC2)CC1	-2.3%	nt	nt	-16.9%	nt	nt
CC(=O)c1ccc(C(=O)N2CCC(n3nccc3NC(=O)C3CC3)CC2)cc1	nt	7.0%	1.5%	nt	-1.0%	6.7%
COc1ccccc1NC(=O)C1=C(C)Nc2nc(SCc3cc(C)ccc3C)nn2C1c1ccccc1 (stereo unspecified)	nt	nt	nt	nt	nt	0.0%
